Test results published in PubChem BioAssay (NCATS).
Records with an inconclusive call do not appear. Active and inactive are the calls of the source. Unless noted, calls come from the whole dose curve; as a rule, active = well fitted curve in the direction sought with a large enough effect; inconclusive = small, poorly fitted or top-dose-only effect, or another doubt; inactive = no such curve, though single readings can be large; an effect the other way counts as inactive or inconclusive.

Columns and labels:
[1] = qHTS Assay for Identification of Small Molecule Inducers of Hypoxia Response (AID 2120; active = well fitted curve in the direction sought with a large enough effect in the signal ratio, with a control signal flat, not every such curve was filed as active; the % refers to the signal ratio)
Method in brief: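 HRE-beta-lactamase reporter in CellSensor HRE-bla ME-180 cells, 2500 cells/well in Opti-MEM with 0.5% dialyzed FBS; compounds tested as titration series, 17 h at 37 degrees C. CCF4 substrate 2.5 h at room temperature; AC50 from 460/530 nm ratio.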

[2] = biological target: Ferritin light chain (Equus caballus) (UniProt P02791); test: qHTS Validation Assay for Identification of Novel General Anesthetics (AID 2323); note: series mostly up to about 77 µM
Sequence of Ferritin light chain (Equus caballus) (P02791 2-175 limits assumed): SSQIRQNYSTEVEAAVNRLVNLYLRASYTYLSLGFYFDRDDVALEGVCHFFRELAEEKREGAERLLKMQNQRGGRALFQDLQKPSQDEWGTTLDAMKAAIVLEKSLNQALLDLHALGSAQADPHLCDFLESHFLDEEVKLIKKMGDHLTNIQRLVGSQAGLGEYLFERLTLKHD
Method in brief: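 10 uM horse-spleen apoferritin + 1-AMA (50% saturated, PBS); cpd pin-transferred, 10 min RT. Ex 380/Em 535 nm endpoint. Activity normalized between free 1-AMA and 1-AMA/apoferritin; 4-parameter Hill fit of concentration-response.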

[3] = biological target: ATP-dependent DNA helicase Q1 (Homo sapiens) (UniProt P46063); test: qHTS Validation Assay for Inhibitors of RecQ-Like Dna Helicase 1 (RECQ1) (AID 2353)
Method in brief: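 50 nM RECQ1T1 preincubated 15 min with compound in Tris pH 8.0 buffer with MgCl2, DTT, Tween-20 and 2.5 ug/ml poly(dI-dC); started with 200 nM TAMRA/BHQ-2 forked duplex and 2 mM ATP. Unwinding read as fluorescence (525/598 nm), two reads 2 h apart.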

[4] = biological target: RecQ-like DNA helicase BLM (Homo sapiens) (UniProt P54132); test: qHTS Validation Assay for Inhibitors of Bloom's syndrome helicase (BLM) (AID 2364)
Sequence of RecQ-like DNA helicase BLM (Homo sapiens) (P54132 whole entry, looked up): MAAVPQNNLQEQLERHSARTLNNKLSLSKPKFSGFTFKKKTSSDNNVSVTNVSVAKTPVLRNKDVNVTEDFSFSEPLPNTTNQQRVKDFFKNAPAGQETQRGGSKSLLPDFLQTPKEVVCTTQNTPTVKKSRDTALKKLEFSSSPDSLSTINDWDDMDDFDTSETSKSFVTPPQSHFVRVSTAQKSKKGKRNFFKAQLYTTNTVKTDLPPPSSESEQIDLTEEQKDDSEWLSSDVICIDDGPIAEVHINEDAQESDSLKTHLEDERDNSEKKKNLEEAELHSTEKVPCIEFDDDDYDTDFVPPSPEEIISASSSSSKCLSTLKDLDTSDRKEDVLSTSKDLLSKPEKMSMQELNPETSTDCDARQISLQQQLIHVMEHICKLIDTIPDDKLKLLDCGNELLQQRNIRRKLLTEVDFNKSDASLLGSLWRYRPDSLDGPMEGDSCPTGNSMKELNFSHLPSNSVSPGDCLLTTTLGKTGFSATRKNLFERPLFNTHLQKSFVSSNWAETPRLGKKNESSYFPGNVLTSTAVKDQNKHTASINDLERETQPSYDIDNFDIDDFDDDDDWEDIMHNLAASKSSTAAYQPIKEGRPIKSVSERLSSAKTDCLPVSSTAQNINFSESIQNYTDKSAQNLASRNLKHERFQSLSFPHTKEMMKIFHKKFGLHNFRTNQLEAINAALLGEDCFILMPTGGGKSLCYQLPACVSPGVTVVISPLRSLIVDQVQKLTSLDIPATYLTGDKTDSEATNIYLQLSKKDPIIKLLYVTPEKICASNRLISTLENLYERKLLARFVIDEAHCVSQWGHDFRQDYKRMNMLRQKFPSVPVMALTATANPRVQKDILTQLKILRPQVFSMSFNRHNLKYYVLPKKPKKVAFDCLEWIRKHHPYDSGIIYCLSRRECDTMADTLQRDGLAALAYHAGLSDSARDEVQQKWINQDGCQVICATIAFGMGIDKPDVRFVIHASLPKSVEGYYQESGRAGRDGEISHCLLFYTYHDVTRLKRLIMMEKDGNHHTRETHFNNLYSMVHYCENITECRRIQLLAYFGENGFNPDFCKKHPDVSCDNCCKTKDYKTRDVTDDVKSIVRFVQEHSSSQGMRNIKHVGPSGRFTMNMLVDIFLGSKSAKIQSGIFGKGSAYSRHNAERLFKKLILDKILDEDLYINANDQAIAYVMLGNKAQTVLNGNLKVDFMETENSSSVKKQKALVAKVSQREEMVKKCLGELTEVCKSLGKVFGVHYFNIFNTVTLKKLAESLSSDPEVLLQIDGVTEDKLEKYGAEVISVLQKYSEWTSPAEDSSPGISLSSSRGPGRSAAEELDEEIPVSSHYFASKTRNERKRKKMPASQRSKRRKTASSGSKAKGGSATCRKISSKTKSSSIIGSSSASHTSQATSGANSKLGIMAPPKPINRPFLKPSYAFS
Method in brief: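 Forked 20-bp duplex substrate (200 nM, TAMRA/BHQ-2) plus 2 mM ATP added after 15 min compound preincubation with 50 nM enzyme, pH 8.0, poly(dI-dC) 2.5 ug/ml. Strand separation followed by fluorescence (525/598 nm) over 2 h, normalized to enzyme-free and DMSO controls.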

[5] = Cytometric Cell-Based qHTS for Inhibitors of the mTORC1 Signaling Pathway in MEF (Tsc2-/-, p53-/-) Cells (AID 2660);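 note: Tsc2 and p53 null MEFs carrying empty vector with compound for 24 h; percent of cells above a phospho-rpS6 to PI ratio cutoff in each well; series mostly up to about 38 µM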
Method in brief: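 Percent of cells positive for normalized phospho-S6 staining is reported, with the cutoff set from rapamycin (7.5 nM) versus DMSO wells. Tsc2-/-, p53-/- MEFs received compound for 24 hrs.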

[6] = High Content Imaging Cell-Based qHTS for Inhibitors of the mTORC1 Signaling Pathway in MEF (Tsc2-/-, p53-/-) Cells (AID 2666);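 note: percent of cells scored positive for phospho-rpS6 Ser235/236 immunostaining by imaging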
Method in brief: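 Cells were plated, dosed with compound after 24 hrs, and incubated another 24 hrs at 37 degree Celsius. Fixed cells were immunostained for phospho-rpS6 Ser235/236 and counterstained, and the normalized signal was scored as % active cells against rapamycin and DMSO controls.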

[7] = High Content Imaging Cell-Based qHTS for Inhibitors of the mTORC1 Signaling Pathway in MEF Cells (AID 2667);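 note: Tsc2-/- p53-/- MEFs stably re-expressing wild-type Tsc2 exposed 24 h; series mostly up to about 38 µM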
Method in brief: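 Immunofluorescence for rpS6 phosphorylation in MEFs of Tsc2-/-, p53-/- background rescued with WT Tsc2. Compound exposure lasted 24 hrs. Inhibition was scored against rapamycin-treated control wells.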

[8] = Cytometry Cell-Based qHTS for Inhibitors of the mTORC1 Signaling Pathway in MEF cells (AID 2668);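 note: Tsc2-/- p53-/- mouse embryonic fibroblasts stably re-expressing wild-type Tsc2; percent cells positive for phospho-rpS6 Ser235/236 relative to propidium iodide stain; series mostly up to about 38 µM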
Method in brief: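 Read-out: phospho-rpS6 Ser235/236 immunofluorescence normalized to propidium iodide intensity, scored as % active cells against a rapamycin (7.5 nM) threshold. Cells: Tsc2-/-, p53-/- MEFs stably expressing WT Tsc2, compound-treated 24 hrs at 37 degree Celsius.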

[9] = Validation screen for small molecules that induce DNA re-replication in MCF 10A normal breast cells (AID 463097); note: nearly all actives have a fitted effect of over 60% in size
Method in brief: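 250 MCF 10A cells/well; compound pin-transferred; 48 hr, 37 C, 5% CO2; Hoechst 40 min; imaged 405/500-530 nm. Hits = more high-intensity nuclei.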

[10] = biological target: Ubiquitin carboxyl-terminal hydrolase 2 (Homo sapiens) (UniProt O75604); test: qHTS Validation Assay for Inhibitors of Ubiquitin-specific Protease USP2a Using CHOP2 as the Reporter (AID 463106)
Sequence of Ubiquitin carboxyl-terminal hydrolase 2 (Homo sapiens) (O75604 whole entry, looked up): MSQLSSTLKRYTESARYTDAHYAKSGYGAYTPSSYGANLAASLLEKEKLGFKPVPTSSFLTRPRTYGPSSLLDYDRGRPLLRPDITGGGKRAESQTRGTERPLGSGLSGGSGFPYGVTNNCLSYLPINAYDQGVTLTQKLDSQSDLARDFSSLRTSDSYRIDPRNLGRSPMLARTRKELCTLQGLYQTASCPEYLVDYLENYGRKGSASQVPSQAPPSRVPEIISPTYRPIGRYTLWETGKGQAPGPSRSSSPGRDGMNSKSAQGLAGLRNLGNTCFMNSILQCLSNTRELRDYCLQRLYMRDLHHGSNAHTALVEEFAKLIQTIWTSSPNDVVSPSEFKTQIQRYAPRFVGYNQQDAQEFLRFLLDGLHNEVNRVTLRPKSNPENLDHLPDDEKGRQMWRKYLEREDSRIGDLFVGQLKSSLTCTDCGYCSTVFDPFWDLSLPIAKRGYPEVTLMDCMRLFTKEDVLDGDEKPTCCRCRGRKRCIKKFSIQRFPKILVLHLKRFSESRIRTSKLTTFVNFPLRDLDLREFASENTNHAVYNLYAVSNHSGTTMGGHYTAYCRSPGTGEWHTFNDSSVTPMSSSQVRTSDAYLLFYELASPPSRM
Method in brief: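 10nM USP2 core + cpd, 30min RT; add 25nM Ub-CHOP2/25nM substrate; 60min RT; FI 485/531nm. Buffer Tris pH 8.0, CaCl2, BME, CHAPS. Norm. to NEM = 100% inhibition; time-zero read flags fluorescent artifacts.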

[11] = biological target: DNA polymerase III PolC-type (Bacillus subtilis (strain 168)) (UniProt P13267); test: qHTS Validation Assay for the Inhibitors of DNA Replication in Gram-Positive Bacteria (AID 485295);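 note: reconstituted holoenzyme with PolC plus beta clamp SSB and primase; PicoGreen fluorescence of double-stranded DNA made on primed circular M13 template; series mostly up to about 57 µM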
Method in brief: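 PicoGreen fluorescence (ex 480–485/em 535–540 nm) reports dsDNA synthesized on ssM13Gori template with dNTPs/NTPs. Enzyme: holoenzyme rebuilt from purified PolC, beta subunit, SSB and primase. Compound preincubated before substrate addition; RT throughout.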

[12] = biological target: Tumor susceptibility gene 101 protein (Homo sapiens) (UniProt Q99816); test: qHTS Validation Assay for Iinhibitors of HIV-1 Budding by Blocking the Interaction of PTAP/TSG101 (AID 485342; calls by dose curve)
Sequence of Tumor susceptibility gene 101 protein (Homo sapiens) (Q99816 whole entry, looked up, the tested form may be a part): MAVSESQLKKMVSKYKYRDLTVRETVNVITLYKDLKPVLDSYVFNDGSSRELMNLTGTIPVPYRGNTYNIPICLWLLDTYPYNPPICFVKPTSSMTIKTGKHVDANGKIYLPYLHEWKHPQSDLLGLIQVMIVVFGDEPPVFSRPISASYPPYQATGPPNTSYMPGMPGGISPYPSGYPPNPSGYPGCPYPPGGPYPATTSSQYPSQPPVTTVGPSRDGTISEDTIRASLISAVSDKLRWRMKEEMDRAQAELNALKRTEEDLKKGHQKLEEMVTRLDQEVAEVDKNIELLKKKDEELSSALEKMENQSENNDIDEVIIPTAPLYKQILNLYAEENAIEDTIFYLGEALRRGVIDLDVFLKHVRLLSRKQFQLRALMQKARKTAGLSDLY
Method in brief: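 FP read-out: FITC-PTAP peptide, 50 nM final, binding Tsg101 binding domain, 10 uM final; 20 min r.t.; 10 mM HEPES pH 7.5, 0.15 M NaCl, 0.01% Tween 20, 3 mM EDTA, 0.1 mM TCEP.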

[13] = biological target: Beta-2 adrenergic receptor (Homo sapiens) (UniProt P07550); test: qHTS validation assay of beta-arrestin-biased ligands of beta2-adrenergic receptor (AID 485366)
Sequence of Beta-2 adrenergic receptor (Homo sapiens) (P07550 whole entry, looked up): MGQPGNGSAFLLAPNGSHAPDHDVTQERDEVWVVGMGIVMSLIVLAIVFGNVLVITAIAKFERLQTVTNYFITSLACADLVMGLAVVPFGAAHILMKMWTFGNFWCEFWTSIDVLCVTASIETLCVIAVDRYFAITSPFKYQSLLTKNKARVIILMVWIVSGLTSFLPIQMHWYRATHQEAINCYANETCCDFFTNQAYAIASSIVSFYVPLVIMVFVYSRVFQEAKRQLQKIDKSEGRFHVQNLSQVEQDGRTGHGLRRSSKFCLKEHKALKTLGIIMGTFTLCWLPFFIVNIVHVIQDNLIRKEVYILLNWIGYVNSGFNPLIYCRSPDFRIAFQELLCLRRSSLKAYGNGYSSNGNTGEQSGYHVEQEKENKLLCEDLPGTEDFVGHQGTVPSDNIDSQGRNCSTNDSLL
Method in brief: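 Luminescence from a tTA-responsive luciferase, induced when recombinant beta-arrestin is recruited to recombinant beta2-AR, served as the agonism signal. Cells were exposed to compound for 18 hr at 37 degrees C; titrations spanned up to 46 microM.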

[14] = Quantitative high throughput screen for delayed death inhibitors of the malarial parasite plastid, 96 hour incubation (AID 488745); note: series mostly up to about 29 µM; nearly all actives have a fitted effect of over 70% in size
Method in brief: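 P. falciparum carrying an integrated firefly luciferase reporter, grown in erythrocytes (2% hematocrit, 0.1% parasitemia final) in RPMI 1640/0.5% Albumax, was exposed to compound for 96 h (two generations) at 37 C, 5% CO2. Luminescence decrease indicated growth inhibition.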

[15] = biological target: Thioredoxin reductase 1, cytoplasmic (Rattus norvegicus) (UniProt O89049); test: qHTS Assay for Substrates of Mammalian Selenoprotein Thioredoxin Reductase 1 (TrxR1) (AID 488772);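 note: NADPH fluorescence in the first read after selenite addition and not the 8 min delta; series mostly up to about 57 µM; a drop in NADPH fluorescence below the no-compound background marks a TrxR1 substrate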
Sequence of Thioredoxin reductase 1, cytoplasmic (Rattus norvegicus) (O89049 whole entry, looked up): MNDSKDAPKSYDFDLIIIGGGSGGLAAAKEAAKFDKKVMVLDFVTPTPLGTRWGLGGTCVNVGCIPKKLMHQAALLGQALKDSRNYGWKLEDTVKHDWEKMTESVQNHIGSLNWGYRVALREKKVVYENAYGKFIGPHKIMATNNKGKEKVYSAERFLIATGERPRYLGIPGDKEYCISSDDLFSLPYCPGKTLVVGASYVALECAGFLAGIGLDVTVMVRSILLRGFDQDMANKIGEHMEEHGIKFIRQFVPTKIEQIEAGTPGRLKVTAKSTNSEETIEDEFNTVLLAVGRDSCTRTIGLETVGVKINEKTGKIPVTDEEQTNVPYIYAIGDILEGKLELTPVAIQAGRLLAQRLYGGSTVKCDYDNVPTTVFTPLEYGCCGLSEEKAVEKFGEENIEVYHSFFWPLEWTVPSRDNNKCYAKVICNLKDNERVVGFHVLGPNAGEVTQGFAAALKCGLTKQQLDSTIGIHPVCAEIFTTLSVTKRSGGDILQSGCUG
Method in brief: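 Quantitative HTS in Tris-HCl buffer at pH 7.5 with EDTA and Tween-20, using rat TrxR1, 400 uM NADPH and 400 uM selenite (final). A fall in initial NADPH fluorescence relative to background marked substrate behaviour.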

[16] = biological target: Thioredoxin reductase 1, cytoplasmic (Rattus norvegicus) (UniProt O89049); test: qHTS Assay for Inhibitors of Mammalian Selenoprotein Thioredoxin Reductase 1 (TrxR1) (AID 488773); settings: Potency: inhibition;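 note: drop in NADPH fluorescence over an 8 min run after selenite addition; series mostly up to about 57 µM; nearly all actives have a fitted effect of over 40% in size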
Method in brief: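 Steps: enzyme (90 nM) plus NADPH (400 uM final), 5 min at ~22 deg C; compound added, 15 min; selenite (400 uM final) added; fluorescence followed for 8 min. Concentration-response curves derived from the normalized delta values.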

[17] = biological target: Flap endonuclease 1 (Homo sapiens) (UniProt P39748); test: qHTS Validation Assay for the Inhibitors of Human Flap endonuclease 1 (FEN1) (AID 488816)
Sequence of Flap endonuclease 1 (Homo sapiens) (P39748 whole entry, looked up): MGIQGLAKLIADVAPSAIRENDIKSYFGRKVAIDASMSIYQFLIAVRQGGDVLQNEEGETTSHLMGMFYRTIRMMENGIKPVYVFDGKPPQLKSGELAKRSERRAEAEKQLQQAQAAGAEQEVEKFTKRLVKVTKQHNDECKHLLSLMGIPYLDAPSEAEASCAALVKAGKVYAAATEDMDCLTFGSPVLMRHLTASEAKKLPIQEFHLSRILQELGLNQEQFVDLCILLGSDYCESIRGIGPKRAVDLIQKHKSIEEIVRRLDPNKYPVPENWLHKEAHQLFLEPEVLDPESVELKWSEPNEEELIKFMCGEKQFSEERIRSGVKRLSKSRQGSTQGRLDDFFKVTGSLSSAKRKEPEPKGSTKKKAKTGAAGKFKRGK
Method in brief: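 Readings taken at 0 and 15 min after starting the reaction with 50 nM (final) substrate supplied the signal. Compounds had first sat with 10 nM FEN1 reagent for 15 min at room temperature. Values come from Hill-equation concentration-response fits.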

[18] = biological target: M-phase phosphoprotein 8 (Homo sapiens) (UniProt Q99549); test: qHTS Validation Assay for Inhibitors for MPP8 Chromodomain Interactions with Methylated Histone Tails (AID 488949);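 note: AlphaScreen signal from MPP8 chromodomain bound to biotinylated H3K9me3 peptide; top concentration of the series differs between compounds; nearly all actives have a fitted effect of over 55% in size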
Method in brief: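 AlphaScreen read-out: streptavidin donor and nickel chelate acceptor beads (final 10 ug/mL), 30 min in the dark at RT. Complex of 50 nM MPP8 and 50 nM b-H3(1-18)K9me3 peptide had been exposed to compounds for 30 min beforehand.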

[19] = biological target: Chromobox protein homolog 1 (Homo sapiens) (UniProt P83916); test: qHTS Validation Assay for Inhibitors of HP1-beta Chromodomain Interactions with Methylated Histone Tails (AID 488953);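 note: loss of AlphaScreen luminescence from HP1-beta binding biotinylated H3K9me3 peptide; series mostly up to about 110 µM; nearly all actives have a fitted effect of over 50% in size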
Sequence of Chromobox protein homolog 1 (Homo sapiens) (P83916 whole entry, looked up): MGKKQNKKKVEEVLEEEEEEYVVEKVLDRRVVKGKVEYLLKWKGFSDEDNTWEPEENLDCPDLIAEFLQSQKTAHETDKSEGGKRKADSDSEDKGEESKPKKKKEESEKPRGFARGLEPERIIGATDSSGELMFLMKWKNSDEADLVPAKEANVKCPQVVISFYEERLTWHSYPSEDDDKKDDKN
Method in brief: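 HP1-beta (50 nM) was preincubated 30 min at room temperature with biotinylated H3(1-18)K9me3 peptide (50 nM) in PBS pH 7.4, 0.01% Tween-20, then with compounds 30 min. AlphaScreen signal was read after streptavidin donor/nickel chelate acceptor beads (10 ug/mL final).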

[20] = biological target: ATP-dependent 6-phosphofructokinase (Trypanosoma brucei brucei) (UniProt O15648); test: qHTS Validation Assay to Find Inhibitors of T. brucei phosphofructokinase (AID 485368); settings: outcome: dose series up to 57.5 µM
Sequence of ATP-dependent 6-phosphofructokinase (Trypanosoma brucei brucei) (O15648 whole entry, looked up): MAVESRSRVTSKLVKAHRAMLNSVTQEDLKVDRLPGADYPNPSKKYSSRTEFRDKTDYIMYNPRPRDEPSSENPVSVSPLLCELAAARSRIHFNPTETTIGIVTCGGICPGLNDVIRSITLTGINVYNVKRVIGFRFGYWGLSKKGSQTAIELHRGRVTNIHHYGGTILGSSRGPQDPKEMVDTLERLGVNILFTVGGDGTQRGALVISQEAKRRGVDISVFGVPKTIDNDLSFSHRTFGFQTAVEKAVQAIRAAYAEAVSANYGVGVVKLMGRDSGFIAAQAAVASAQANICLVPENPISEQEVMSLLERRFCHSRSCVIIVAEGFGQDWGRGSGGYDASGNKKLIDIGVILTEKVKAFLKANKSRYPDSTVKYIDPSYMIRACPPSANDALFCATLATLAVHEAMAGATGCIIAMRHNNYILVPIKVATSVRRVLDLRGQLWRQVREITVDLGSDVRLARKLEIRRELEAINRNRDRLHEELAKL
Method in brief: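 Activity was normalized between 1x (1.25 nM) PFK wells as no inhibition and enzyme-free wells as full inhibition, from luminescence after ADP-Glo detection of ADP made from 0.5 mM F6P and 0.1 mM ATP over 45 min.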

Measured: Potency

CCCNC(=O)NS(=O)(=O)c1ccc(Cl)cc1
not listed: [20]
inactive: all other assays above

CN(C)CCC(c1ccccc1)c1ccccn1 (centres undefined)
not listed: [1] | [17]
inactive: all other assays above

Clc1ccc(Cn2c(CN3CCCC3)nc3ccccc32)cc1
not listed: [1] | [2] | [4] | [14] | [19] | [20]
inactive: all other assays above

COc1ccccc1N1CCN(CCCNc2cc(=O)n(C)c(=O)n2C)CC1
not listed: [1] | [4] | [14] | [16] | [20]
inactive: all other assays above

O=C1NCC2(CCN(CCc3ccccc3)CC2)O1
not listed: [1] | [4] | [20]
inactive: all other assays above

C[N+](C)(C)CC(=O)O
inactive: [5] | [6] | [7] | [8] | [10] | [11] | [12] | [13] | [15] | [16]

COC(=O)[C@@H]1[C@H]2C[C@H]3c4[nH]c5ccccc5c4CCN3C[C@@H]2CC[C@@H]1O
not listed: [1] | [8] | [17]
inactive: all other assays above

CC(=O)O[C@]1(C(C)=O)CC[C@H]2[C@@H]3C=C(Cl)C4=CC(=O)[C@@H]5C[C@@H]5[C@]4(C)[C@H]3CC[C@@]21C
not listed: [1] | [2] | [3] | [4] | [9] | [14]
inactive: all other assays above
